Screening data from PubChem.
This is one part of a sample in which hits are shown more often than they occur.
Shiga toxin inh: inhibitors of Shiga toxin in Vero cells; Vero cells, Shiga toxin protein synthesis inhibition reporter; inhibition, % at 38.7 µM; 290,000 compounds, 9.2% hits; in the data active = inhibition mostly above about 28%, no sharp cut-off; inactive = mostly below about 43%; note: 0% is about no effect
NS1 function inh: blocks influenza NS1 protein function; Potency, µM (highest dose often 46.1 µM), without a hit: top-dose activity, positive = more growth; 270,000 compounds, 0.4% hits; note: potency is the fitted concentration of half-maximal effect; actives are rising curves; nearly all actives have a fitted effect of over 50% in size
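Read-out: OD600 growth recovery of NS1-expressing budding yeast. Cells grown overnight at 30C in -URA glucose medium, washed, resuspended and diluted 1:100 in 2% galactose assay medium, pH 6.0. Same strain lacking NS1 served as positive control.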
Tb PYK inh: T. brucei pyruvate kinase inhibition; Q57TT1; Potency, µM (titrated, usually from 76.8 µM), for inactives: top-dose activity, negative = inhibition, usual class: inhibitors; TbPYK enzyme, Kinase-Glo Plus ATP luminescence, 45 min; AID 624173; 410,000 compounds, 0.12% hits; active = well fitted curve in the direction sought with a large enough effect; inconclusive = small, poorly fitted or top-dose-only effect, or another doubt; inactive = no such curve, though single readings can be large; an effect the other way counts as inactive or inconclusive; note: potency is the fitted concentration of half-maximal effect; % is set by controls: 0 for no effect and ±100 for the full control effect; nearly all actives have a fitted effect of over 50% in size
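Luminescent Kinase-Glo Plus end-point after 45 min room-temperature reaction of T. brucei pyruvate kinase started with 130 uM ADP (final). Buffer TEA 50 mM pH 7.2 with KCl, MgCl2, BSA, Tween-20; titration-based qHTS with fitted concentration-effect curves.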
LmPK inh: LmPK (Leishmania mexicana) enzyme inhibition | purified LmPK, Kinase-Glo ATP luminescence, 1 h | Potency, µM (series often up to 57.5 µM), for inactives: top-dose activity change, negative = inhibition, most hits filed as inhibitors | 290,000 compounds, 0.37% hits | AID 1721; active = well fitted curve in the direction sought with a large enough effect; inconclusive = small, poorly fitted or top-dose-only effect, or another doubt; inactive = no such curve, though single readings can be large; an effect the other way counts as inactive or inconclusive; note: potency is the fitted concentration of half-maximal effect; % is set by controls: 0 for no effect and ±100 for the full control effect
Target sequence (Q27686 whole entry, looked up): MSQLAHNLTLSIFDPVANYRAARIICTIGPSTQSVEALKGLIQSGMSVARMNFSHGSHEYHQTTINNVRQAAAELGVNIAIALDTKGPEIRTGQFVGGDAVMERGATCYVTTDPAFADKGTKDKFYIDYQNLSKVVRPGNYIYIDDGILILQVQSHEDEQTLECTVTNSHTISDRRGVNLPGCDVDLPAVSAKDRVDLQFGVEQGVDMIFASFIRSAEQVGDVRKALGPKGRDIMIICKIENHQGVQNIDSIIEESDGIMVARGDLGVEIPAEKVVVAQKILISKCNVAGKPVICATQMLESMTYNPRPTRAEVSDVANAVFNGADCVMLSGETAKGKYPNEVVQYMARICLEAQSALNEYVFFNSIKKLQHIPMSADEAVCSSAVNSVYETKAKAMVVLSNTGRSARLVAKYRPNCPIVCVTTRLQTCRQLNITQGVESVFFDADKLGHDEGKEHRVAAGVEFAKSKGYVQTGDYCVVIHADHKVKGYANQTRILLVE
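Purified LmPK (0.1 nM) with 0.5 mM PEP and 0.1 mM ADP in imidazole buffer pH 7.2 with MgCl2/KCl, 1 h at room temperature. ATP formed was read by luciferase luminescence and normalized to no-enzyme and uninhibited controls.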
CHX counter: affects cycloheximide protein synthesis inhibition readout, counter-screen | cell reporter, cycloheximide protein synthesis inhibition counterscreen | max response, % | 300,000 compounds, 12% hits | AID 2314; in the data active = max response mostly above about 13%, no sharp cut-off; inactive = mostly below about 14%; note: read at 38.3 µM for the half of the compounds with a filed dose; 0% is about no effect
SARS PLpro yeast: blocks SARS-CoV papain-like protease in a yeast assay; S. cerevisiae expressing SARS-CoV PLpro, growth rescue; Potency, µM (doses to about 32.9 µM), for inactives: at the top dose activity, positive = growth rescue, most hits filed as activators; 330,000 compounds, 0.19% hits; AID 485353; note: potency is the fitted concentration of half-maximal effect; 0% is about no effect; nearly all actives have a fitted effect of over 55% in size
The depositor's hits bear a star; ? = inconclusive; / = no result shown; + = active, no number; [ ] = another dose, or the depositor's remark. Unless noted, calls come from the whole dose curve.

SMILES	Shiga toxin inh	NS1 function inh	Tb PYK inh	LmPK inh	CHX counter	SARS PLpro yeast
COc1ccccc1NC(=S)N/N=C/c1ccc(O)cc1	40*	-9%	-9%	1%	69*	1%
Cc1cc(C)cc(-n2c(C)cc(/C=N/NC(=O)c3ccncc3)c2C)c1	18	3%	9%	5%	7	0%
COc1ccccc1-c1noc(-c2cc(OC)c(OC)c(OC)c2)n1	4	-35%	-17%	-2%	-2	-21%
O=c1[nH]ncc(N/N=C/c2ccccc2)c1Cl	20	-39%	-5%	-4%	5	?
CCOc1ccc(-c2noc(-c3ccncc3)n2)cc1OCC	19	-12%	1%	1%	-1	-5%
CN1C(=O)CC(c2ccco2)Sc2ccccc21 (centres undefined)	24	8%	-8%	-1%	0	5%
CSc1nc(Cl)cc(Nc2ccccc2N)n1	5	/	3%	-10%	19	-6%
CCC1CCCCN1CCCNC(=O)C1CCCN(S(=O)(=O)N2CC(C)CC(C)C2)C1 (centres undefined)	-12	1%	3%	11%	-1	11%
O=C(Nc1cc(-c2nc3ncccc3o2)ccc1Cl)c1ccc2c(c1)OCO2	/	/	-8%	/	/	-6%
COC(=O)c1ccc(/C=C(\C#N)c2ccccn2)cc1	133*	-5%	10%	-19%	39*	-6%
O=C(Nc1ccc2c(c1)C(=O)OC2)c1ccccc1Cl	23	9%	-7%	5%	26*	1%
Cc1[nH]c2ccccc2c1/C=N/NC(=O)c1cc(C(C)(C)C)[nH]n1	22	-13%	0%	4%	12*	-2%
CN1/C(=C\C=C2/C(=O)Oc3ccccc3C2=O)C(C)(C)c2ccccc21	40*	0%	-2%	-7%	39*	8%
CCCCNC(=O)C1=C(N)C(C(=O)Nc2ccc(C)c(S(=O)(=O)N3CCCCC3)c2)SC1=Nc1ccc(C)cc1C (centres undefined)	20	?	-4%	0%	9	-6%
CCCCOc1ccc(C(=O)N(Cc2nc(-c3ccc(Cl)cc3)no2)C(C)C)cc1	/	/	-6%	/	/	/
Cc1cccc(N2CCN(C(=O)c3cc4c(=O)n(C)c5ccccc5c4s3)CC2)c1C	/	/	1%	/	/	/
Cn1c(=O)n(C)c2cc(NC(=O)c3ccccc3)ccc21	/	/	1%	/	/	/
O=S(=O)(c1cccc(-c2cn3cccnc3n2)c1)N1CCCCCC1	-5	-2%	2%	0%	-1	-5%
Cc1ccsc1C(=O)Nc1ccc(OCc2ccccc2)cc1	68*	6%	-6%	-11%	18*	-4%
COc1ccc(C(=O)O[C@H]2CC[C@@]3(C)[C@H]4CC[C@H]5[C@]3(C[C@]3(O)[C@H]6CN7C[C@H](C)CC[C@H]7[C@](C)(O)[C@]6(O)[C@H](O)C[C@]53O)O[C@]24O)cc1OC	/	-8%	/	/	/	/
Cc1ccc(/C=C2\SC(=O)N(CCC(=O)N3CCN(C)CC3)C2=O)cc1	45*	-5%	-4%	5%	27*	3%
CC(=O)Nc1ccc(/C(C)=N/NC(=O)c2ccc(CN3CCOCC3)cc2)cc1	-6	/	2%	2%	-1	-2%
FC(F)(F)c1cc(-c2ccco2)nc(NCCc2ccccc2)n1	78	-10%	-2%	0%	20*	-9%
Cc1cc(N2CCN(C)CC2)nc2ccc(NC(=O)Nc3ccccc3Br)cc12	/	/	5%	/	/	/
CN(C(=O)CSc1nnc(C2CC2)n1C1CC1)C1(C#N)CCCCC1	/	/	-10%	/	/	2%
SMILES	Shiga toxin inh	NS1 function inh	Tb PYK inh	LmPK inh	CHX counter	SARS PLpro yeast
C/C(=N\OCC(=O)Nc1ccc(F)c(F)c1F)c1cc2ccccc2o1	10	-32%	2%	1%	14	-45%
CC1(C)CNC(=O)c2sc(N3CCOCC3)nc2C1	-13	7%	4%	-3%	-3	/
COc1ccc(-c2cc(C(=O)Nc3ccc(C(N)=O)cc3)c3ccccc3n2)cc1OC	45	/	0%	-4%	14*	4%
C/C(N)=C(/C#N)C(=O)CSc1nn(-c2ccc(Cl)cc2)c(=S)s1	72*	/	-1%	2%	47*	-33%
COc1cc(C(=O)Oc2ccc3ccc(O)cc3c2)cc(OC)c1OC	30	20%	-7%	-2%	21*	-2%
COc1ccc(CC(=O)O/N=C(\N)c2ccncc2)cc1	82*	3%	-3%	5%	15*	0%
CCOC(=O)c1ccccc1NC(=O)CSc1nc2ncccc2[nH]1	/	/	0%	/	/	/
O=C(NC1CCCCCC1)c1ccc(OCC2CCCO2)cc1 (centres undefined)	59*	-3%	-8%	?	24*	1%
O=c1[nH]cnc2scc(C3COc4ccccc4O3)c12 (centres undefined)	-3	-42%	0%	2%	14*	-9%
CC(=O)Nc1ccc(/C=C/c2noc(-c3ccccc3O)n2)cc1	54*	-4%	7%	0%	21	-1%
COc1ccc(NS(=O)(=O)c2cccc(C(=O)NNC(=O)c3cccn3C)c2)cc1	6	4%	5%	0%	-2	1%
COc1cccc(NC(=O)Nc2cc(C)ccc2OC)c1	-5	2%	4%	-3%	6	-3%
COc1ccc(Cn2c(SCC(=O)NCc3ccco3)nc3ccsc3c2=O)cc1	-40	2%	2%	4%	17*	2%
COc1ccc2nc(NC(=O)CCNC(=O)c3ccco3)sc2c1	/	/	-4%	/	/	-9%
C=CCOC(=O)C(=O)/C=C/c1csc2ccccc12	-8	-51%	-6%	9%	11	-7%
Cc1ccc(OCCNS(=O)(=O)c2cccs2)cc1	56	-4%	1%	5%	44*	6%
Cc1noc(-c2ccc(-c3noc(-c4ccc(C(F)(F)F)cc4)n3)cc2)n1	/	/	-4%	/	/	/
Cc1cccc(NC(=O)c2ccc(NC(=O)c3ccccc3Br)cc2)c1	37	-2%	-6%	10%	20*	2%
COc1cc(OC)c(NC(=O)CN(C)S(=O)(=O)c2ccc3c(c2)CCCC(=O)N3)cc1Cl	/	/	-8%	/	/	/
COc1cccc(NC(=O)CC(=O)c2ccc([N+](=O)[O-])cc2)c1	71*	-4%	3%	0%	51*	-1%
Brc1ccc(-c2nc(-c3ccccc3)no2)o1	104*	1%	1%	?	59*	-3%
CN1CCN(CC#Cc2ccccc2)CC1CCO (centres undefined)	-2	7%	6%	1%	-1	-9%
COc1cc(OC)cc(C(=O)NCC(=O)Nc2ccc(C)c(Cl)c2)c1	20	0%	-3%	-4%	4	-2%
Cc1ccc(/C=N/NC(=O)c2ccc3nc[nH]c3c2)s1	42	/	-11%	1%	21	3%
COc1cc(OC)c2c(c1C(CCN1CCCC1)c1ccc(N(C)C)cc1)OC(=O)CC2c1ccc(N(C)C)cc1 (centres undefined)	26	/	/	/	8	/
Cc1ccc2nc(/C(C#N)=C\c3ccc([N+](=O)[O-])o3)[nH]c2c1	16	-138%	6%	4%	33	-31%
Cc1ccc(C(=O)Oc2oc(-c3ccccc3)nc2C=Nc2ccc(N(C)C)cc2)cc1	130*	19%	-12%	-3%	78*	-1%
